# Test results from PubChem BioAssay (NCI).
# The panel holds about 79,000 compounds, 15% with a hit somewhere; the sample as a whole holds those more often. A number with no mark means an inactive call. Calls of active or inactive are those of the source. Cut-off read from the data, not from the text of the source: active = growth inhibition above about 70%; inactive = the rest.
# Assay: NCI Yeast Anticancer Drug Screen. Data for the sgs1 strain (AID 173);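 note: 0% = growth of vehicle-only control cultures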
# Settings: S. cerevisiae sgs1 mutant, stronger effect = higher value
# Procedure: Growth inhibition of yeast strains with defined genetic alterations is measured as a screen for potential anti-cancer activity. Selected strains with alterations in DNA damage repair or cell cycle control were exposed to compounds and growth inhibition was measured relative to vehicle treated controls. The strain used in this assay is sgs1
Structure (SMILES),growth inhibition (at 1.2 µM),growth inhibition (at 3.7 µM),growth inhibition (at 11.0 µM),growth inhibition (at 33.0 µM),growth inhibition (at 100.0 µM)
Clc1ccc(SC(/C=C/NNC2=NC(c3ccccc3)C(c3ccccc3)=NN2)c2ccccc2)cc1 (stereo not given),1%,3%,4%,33%,87% (active)
BrCc1cccc2ccc3cccc(CBr)c3c12,-3%,-3%,-4%,-3%,-1%
Brc1ccc(-c2cc3c(cc2C2SCCS2)OCO3)cc1,3%,9%,5%,52%,76% (active)
COc1ccccc1/C=C1\Sc2scc(-c3cccc([N+](=O)[O-])c3)[n+]2C1=O,34%,89% (active),99% (active),97% (active),90% (active)
Nc1nc(Cl)c(Cl)c(Cl)n1,1%,14%,45%,99% (active),99% (active)
COc1cc2c3c(cccc3c1)C(=O)N(CCN(C)C)C2=O,-21%,-14%,-22%,-15%,-11%
CN(C)CCn1c2c3ccccc3ccc2c2oc(=O)c3ccccc3c21,12%,16%,50%,93% (active),92% (active)
O=C1C2C(C(=O)N1c1ccc(OCc3ccccc3)cc1)C1c3ccccc3C2C2CCCCN21 (stereo not given),-2%,-1%,-2%,19%,94% (active)
